# IL-1B inflam inh: inflammasome signaling inhibition, IL-1 beta readout; THP-1 LPS/ATP IL-1B secretion, AlphaLISA, 16 h; active compounds read low; activity change, % at 57.5 µM; 4.7% of 360,000 active; AID 743279; in the data active means activity change below about -50%; inconclusive means mostly about -30% to -49%
#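 THP-1 cells pretreated 1 hr with compounds (up to 57.5 uM final), then stimulated with LPS (250 ng/mL final) plus ATP (1.25 mM final); secreted IL-1B measured by AlphaLISA after 16 hr, decreased signal indicating inhibition.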
# Gal4-VP16 FLuc: Gal4-VP16 reporter inhibition counter-screen | 3.5% of 310,000 active | Potency, µM (doses to about 53.6 µM), without a hit: top-dose activity, negative = inhibition, usual class: inhibitors | Drosophila S2 Gal4-VP16 UAS-luciferase, luminescence, 20 h;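 further: Gal4-VP16 expression switched on by copper sulfate through the metallothionein promoter; potency means the concentration at half of the fitted maximal effect; nearly all actives have a fitted effect of over 50% in size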
# ELG1 DNA repair: inhibitors of ELG1-dependent DNA repair in HEK293T cells. HEK293T ELG1-luciferase reporter, luminescence, 16 h; DNA damage induced by 5-fluorouridine. Potency, µM (highest dose often 46.1 µM), for the others: at the top dose activity change, negative = inhibition, usual class: inhibitors. 2.3% of 330,000 active. AID 504467; further: potency means the concentration at half of the fitted maximal effect; nearly all actives have a fitted effect of over 55% in size
#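 In this reporter screen, reduction of luminescence relative to DMSO vehicle indicated activity. Compounds and 5-fluorouridine were added together to 2,000 cells per well, incubated for 16 hr at 37 °C, then developed with ONE-Glo.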
# DT40 TDP1 no CPT: qHTS for Inhibitors of human tyrosyl-DNA phosphodiesterase 1 (TDP1): qHTS in cells in absence of CPT; Potency, µM (highest dose often 46.2 µM), for inactives: top-dose activity change, negative = growth inhibition, hits mostly inhibitors; DT40 Tdp1-/- hTDP1 cells, no CPT, ATP luminescence, 48 h; 15% of 420,000 active; further: potency means the concentration at half of the fitted maximal effect; nearly all actives have a fitted effect of over 55% in size
#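 Camptothecin absent (DMSO only). Human TDP1-complemented DT40 knockout cells, 400 cells/well, 37 °C for minimum 48 hr; ATP measured via CellTiter-Glo, 30 min dark incubation, luminescence.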
# TDP1 cell CPT: DT40-hTDP1 cell growth loss with CPT; 12% of 420,000 active; chicken DT40 Tdp1-/-;hTDP1 cells + 20 nM CPT, ATP luminescence, 48 h; Potency, µM (top dose mostly 46.2 µM), for the others: at the highest dose activity change, negative = growth inhibition, actives largely listed as inhibitors; further: potency means the concentration at half of the fitted maximal effect; nearly all actives have a fitted effect of over 55% in size
#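 Chicken DT40 Tdp1-/- cells stably complemented with human TDP1 were seeded at 400 cells/well in medium containing 20 nM camptothecin, exposed to pin-transferred compounds, and grown at 37 °C for at least 48 hr. Viability was read as ATP luminescence.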
# RORg inh: blocks mouse ROR gamma transcriptional activity; Drosophila S2 Gal4-RORgamma UAS-luciferase reporter, 20 h; Potency, µM (doses to about 53.6 µM), inactives show at the highest dose activity change, negative = inhibition, actives largely listed as inhibitors; 5.4% of 310,000 active; AID 2551; further: potency means the concentration at half of the fitted maximal effect; nearly all actives have a fitted effect of over 60% in size
# Target sequence (P51450 whole entry, looked up, the tested form may be a part): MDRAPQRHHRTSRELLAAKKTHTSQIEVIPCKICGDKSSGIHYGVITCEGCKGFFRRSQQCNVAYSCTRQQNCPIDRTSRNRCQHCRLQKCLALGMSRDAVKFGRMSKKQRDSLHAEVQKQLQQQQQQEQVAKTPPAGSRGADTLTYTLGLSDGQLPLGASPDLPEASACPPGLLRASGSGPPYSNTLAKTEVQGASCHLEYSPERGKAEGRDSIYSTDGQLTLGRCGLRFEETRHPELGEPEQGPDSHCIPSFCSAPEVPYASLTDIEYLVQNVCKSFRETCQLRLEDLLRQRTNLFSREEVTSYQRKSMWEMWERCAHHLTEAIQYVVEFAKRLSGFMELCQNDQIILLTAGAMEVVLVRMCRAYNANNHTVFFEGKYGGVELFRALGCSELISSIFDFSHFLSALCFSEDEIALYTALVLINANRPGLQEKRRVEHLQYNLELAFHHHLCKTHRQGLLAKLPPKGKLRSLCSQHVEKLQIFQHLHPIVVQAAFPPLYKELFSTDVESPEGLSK
#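 Drosophila S2 cells stably expressing Gal4-DBD/mouse RORγ fusion under metallothionein promoter plus UAS-luciferase; compound 1 h, then 700 uM CuSO4 induction for 20 h at ambient temperature; inhibition read as reduced luminescence.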
# * marks the source's active call; other numbers are inactive results; ? = inconclusive; / = no result shown; [ ] = another dose, or the depositor's remark. Most compounds without a hit are left out; they make up all but 21% or so of the library. Unless noted, the call rests on the fitted dose curve; in most records, active means well fitted curve in the direction sought with a large enough effect; inconclusive means small, poorly fitted or top-dose-only effect, or another doubt; inactive means no such curve, though single readings can be large; an effect the other way counts as inactive or inconclusive. On the % scale 0 is the no-effect control and ±100 the full control effect.
SMILES,IL-1B inflam inh,Gal4-VP16 FLuc,ELG1 DNA repair,DT40 TDP1 no CPT,TDP1 cell CPT,RORg inh
Cc1ccc2c(c1)c1c(n2CC(O)Cn2ccnc2C)C(=O)CCC1 (configuration not stated),-8,-4%,-8%,?,?,?
O=C1c2ccc(-c3ccc(F)cc3OCc3ccccc3)cc2S(=O)(=O)c2cccc(C(=O)N3CCCC3)c21,14,/,-27%,15µM*,13µM*,/
O=C1NC[C@H](Cc2ccccc2)N(CC2CCN(CCc3ccc(-c4ccccc4)cc3)CC2)C1=O,-59*,/,/,16µM*,21µM*,/
CCN1C(=O)c2ccccc2Sc2ccc(NC(=O)Nc3ccc(C(C)=O)cc3)cc21,/,/,/,21µM*,?,/
Cc1nn(Cc2ccccc2)c(C)c1NC(=O)CSc1n[nH]c(C)c1[N+](=O)[O-],11,-2%,-16%,?,?,22%
CCCn1c(C2CCCN2c2nc(-c3cccc(Br)c3)cs2)nc2cc(Cl)c(Cl)cc21 (configuration not stated),-6,5.6µM*,-7%,18µM*,?,2.5µM*
C=CCC1(CC=C)CCCN1C(=O)c1cc(COc2ccc(C)nc2)on1,-8,8.9µM*,?,0.92µM*,2.6µM*,?
CCCCCCCCCCCCCCCC(=O)OCC1OC(n2ccc(N)nc2=O)C(O)C1O (configuration not stated),0,/,/,0.65µM*,0.52µM*,/
Cc1csc(SCC(=O)c2c(N)n(CC(C)C)c(=O)n(C)c2=O)n1,4,3%,18µM*,21µM*,16µM*,9%
CCCN1C(=O)S/C(=C\c2ccc(N3CCOCC3)o2)C1=O,-98*,4.5µM*,?,21µM*,?,5.6µM*
Cc1ccccc1CSc1nc2ccccc2c(=O)n1C,2,/,5%,26µM*,?,/
CCC(=O)N1CCN(c2ccc(NC(=O)c3cc4ccccc4o3)cc2)CC1,-30,7%,?,18µM*,?,?
CCOc1ccccc1NC(=O)C(NCCN(C)C)c1ccccc1 (configuration not stated),0,-6%,-5%,-4%,4%,-7%
COc1ccc(C)cc1N(C(=O)c1ccc(C#N)cc1)C1=NC(C)(C)CS1,2,-23%,0%,-4%,-2%,-3%
O=C(Nc1ccc(-c2nc3cc(Cl)ccc3c(=O)o2)cc1)c1ccco1,15,6%,9%,?,0%,1%
O=C(CCCO)c1ccc2c(c1)OCCO2,-5,18%,/,-9%,-26%,-12%
COc1cc(C(=O)OCc2cc(=O)n3nc(C4CCCCC4)sc3n2)cc(OC)c1OC,/,/,/,10µM*,12µM*,/
COc1cc(OC)c(-c2nn3c(-c4ccco4)nnc3s2)cc1OC,-18,-8%,?,15µM*,?,-33%
CCOC(=O)c1c(NC(=O)/C=C/c2ccc(C(C)C)cc2)sc2c1CCC2,/,/,/,6%,2%,/
CC(C)c1ccc2occ(CC(=O)N(Cc3ccc(F)cc3)C3CCS(=O)(=O)C3)c2c1 (configuration not stated),/,/,/,?,18µM*,/
O=C(NN=Cc1c(O)ccc2ccccc12)c1ccncc1,91,/,/,3.7µM*,4.6µM*,/
CCC1(c2ccccc2)NC(=O)N(CC(=O)N(C)CC(=O)Nc2ccc(F)c(F)c2F)C1=O (configuration not stated),7,/,13%,-25%,-16%,/
COc1cc(/C=C/c2ccccc2)oc(=O)c1,/,-4%,/,/,/,9%
COc1ccc(C2CC(c3ccccc3)=NN2C(=S)Nc2ccccc2)cc1 (configuration not stated),-18,-4%,-6%,?,?,?
Cn1c(-c2ccc(CN3CCCCC3)o2)nc2ccccc21,7,?,?,-23%,-11%,?
SMILES,IL-1B inflam inh,Gal4-VP16 FLuc,ELG1 DNA repair,DT40 TDP1 no CPT,TDP1 cell CPT,RORg inh
Nc1c(C(=O)Nc2ccc(Br)cc2)sc2nc(-c3ccco3)ccc12,8,?,8%,15µM*,?,-17%
COc1ccc(CN2C[C@@H](CO)O[C@@H](n3cnc4c(NCc5ccncc5)ncnc43)C2)cc1,30,/,/,5%,-15%,/
COc1ccccc1CNS(=O)(=O)c1c(C(=O)N2CCCCC2)c(C)n(C)c1C,-11,-8%,0%,13%,-22%,-20%
Cc1nn(Cc2ccc(Cl)c(Cl)c2)c(C)c1NC(=O)c1noc2c1CCCCC2,-19,?,1%,13µM*,12µM*,?
COCCNC(=O)/C(C#N)=C/c1cc(C(C)C)c(OC)cc1C,-71*,20%,3%,?,?,25%
Cn1c(=O)oc2ccccc2c1=O,7,/,/,-11%,1%,/
Cc1ccc(C2CC(=O)Oc3c(C(C)C)ccc(C)c32)cc1 (configuration not stated),/,-10%,/,/,/,-12%
CCC1=Nc2cc(C(=O)NCC3CCCO3)ccc2Sc2ccc(Br)cc21 (configuration not stated),101,-5%,?,3.3µM*,3.7µM*,11%
OC(c1ccccc1)C(Nc1ccccn1)c1ccccc1 (configuration not stated),0,/,/,?,-7%,/
O=C1N=C(N2C=CC(=C3C=CNC=C3)C=C2)/C(=C/N=NC(=O)c2ccccc2O)S1,0,-11%,-1%,14%,-14%,-12%
COc1ccc(OC)c(C(=O)COC(=O)C(CCSC)NC(=O)COc2ccccc2)c1 (configuration not stated),-17,/,-12%,-15%,-24%,/
O=C(c1ccccc1N(Cc1ccccc1)S(=O)(=O)c1ccccc1)N1CCOCC1,-18,6%,7%,?,-13%,-34%
CC1CCCCN1C(=O)c1ccc2c(c1)N(Cc1ccc(F)cc1)C(=O)c1ccccc1S2(=O)=O (configuration not stated),/,/,/,18µM*,?,/
Cc1ccc2nc(NC(=O)c3ccc(-c4nc5ccccc5s4)s3)sc2c1,45,6%,?,?,?,7.9µM*
CC(C)(C)c1ccc(-n2ncc3c2CCCC3NC(=O)CCN2CCCC2=O)cc1 (configuration not stated),18,0.89µM*,-5%,2.1µM*,6.5µM*,3.5µM*
C#CCN1C=CC(=O)[C@@H](OC(=O)Nc2ccccc2Br)[C@H]1c1ccccc1Br,-17,/,/,?,23µM*,/
CCN1CCN(C2=C(Cl)C(=O)N(Cc3ccccc3)C2=O)CC1,-21,27%,?,?,23µM*,6%
CC1(C(=O)NS(=O)(=O)c2ccccc2Cl)CCN1C(=O)CCc1ccccc1 (configuration not stated),-19,/,/,-4%,-11%,/
Cc1ccc(Cn2c(=O)c3c(nc4n3CCN4c3cc(C)cc(C)c3)n(C)c2=O)cc1,/,/,/,-12%,0%,/

# Assay outcomes (PubChem)
